This is part of a sample that, as a whole, favours compounds with a hit. Of some 83,000 tested, about 20% had one in any assay.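 Treatment: one concentration, 48 hours, 96-well format. Scoring: percent growth, with anything below 10 considered active.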 The source made the active and inactive calls.
Tests used:
Assay in all cases: NCI-60 one-dose screen, 48 h (100 = growth as untreated, 0 = no growth, -100 = all killed)
Details in all cases: 10 µM
[1] = test system: NCI-H23 lung
[2] = test system: NCI-H226 lung
[3] = test system: NCI-H322M lung
[4] = test system: HOP-62 NSCLC
[5] = test system: NCI-H460 lung
[6] = test system: NCI-H522 lung
[7] = test system: A549/ATCC NSCLC
[8] = test system: 786-0 renal
[9] = test system: COLO 205 colon

Measured: growth

C/C(=N\O)C1(O)CCCCC1
inactive: [1] 99.5% | [2] 97.7% | [3] 87.6% | [4] 106% | [5] 98.3% | [6] 92.8% | [7] 102% | [8] 99% | [9] 99.4%

CC1(C(=O)O)NC(C(=O)O)Cc2c1[nH]c1ccccc21 (stereo not drawn)
inactive: [1] 101% | [2] 93.8% | [3] 91.5% | [4] 102% | [5] 105% | [6] 92.6% | [7] 101% | [8] 104% | [9] 104%

CCN(CC)C(=O)/C=C(/C)c1ccccc1
inactive: [1] 96.5% | [2] 97.2% | [3] 106% | [4] 109% | [5] 104% | [6] 107% | [7] 113% | [8] 101% | [9] 106%

CCN(CC)CCNc1ccc(CO)c2sc3ccccc3c(=O)c12
inactive: [1] 44.9% | [2] 35.9% | [3] 50.9% | [4] 43.3% | [5] 14.5% | [7] 24.2% | [8] 49.6% | [9] 11.9%
active: [6] -17.8%

C[C@@H](c1ccccc1)[C@@H](C(=O)O)c1ccccc1
inactive: [1] 100% | [2] 98.8% | [3] 97.5% | [4] 99.7% | [5] 104% | [6] 99.9% | [7] 101% | [8] 99.5% | [9] 107%

C=C[Si](OC(C)=O)(OC(C)=O)OC(C)=O
inactive: [1] 106% | [2] 111% | [3] 87.6% | [4] 89.5% | [5] 103% | [6] 88.7% | [7] 104% | [8] 98.5% | [9] 107%

C#CC(C)(O)c1ccc(Cl)cc1 (stereo not drawn)
inactive: [1] 92.4% | [2] 78.2% | [3] 99.9% | [4] 84.6% | [5] 104% | [6] 91.4% | [7] 99.2% | [8] 95.5% | [9] 103%

c1ccc(/C(=N\N=C(/c2ccccc2)c2cccs2)c2cccs2)cc1
inactive: [1] 97.3% | [2] 89.3% | [3] 83.1% | [4] 102% | [5] 105% | [6] 83.1% | [7] 105% | [8] 84.8% | [9] 99.3%

Cc1cc(C)cc(NCCC#N)c1
inactive: [1] 108% | [2] 112% | [3] 118% | [4] 115% | [5] 107% | [6] 106% | [7] 151% | [8] 111% | [9] 131%

O=c1cc(-c2ccccc2)[nH]c(=S)[nH]1
inactive: [1] 101% | [2] 103% | [3] 97.6% | [4] 108% | [5] 108% | [6] 89.3% | [7] 104% | [8] 97.5% | [9] 119%

Cc1c(O)cccc1O
inactive: [1] 106% | [2] 93.4% | [3] 90.3% | [4] 92% | [5] 114% | [6] 73.1% | [7] 122% | [8] 102% | [9] 116%

CCNCCCCNCCCCNCCCCNCCCCNCC
inactive: [1] 49.5% | [2] 134% | [3] 42.1% | [4] 113% | [5] 76.1% | [6] 87.3% | [7] 54.4% | [8] 150% | [9] 69.1%

Cc1cc2nc(CO)[nH]c2cc1C
inactive: [1] 105% | [2] 108% | [3] 113% | [4] 99.4% | [5] 114% | [6] 96.9% | [7] 90.9% | [8] 107% | [9] 103%

c1ccc(CN2COc3c(ccc4c3OCN(Cc3ccccc3)C4)C2)cc1
inactive: [1] 29.9% | [3] 32.9% | [4] 26.2% | [6] 30.7% | [9] 12.7%
active: [2] -9.91% | [5] 9.51% | [7] 6.93% | [8] -26%

COc1cc2nc3cc([N+](=O)[O-])ccc3c(Cl)c2cc1OC
inactive: [1] 98.6% | [2] 56.3% | [3] 103% | [4] 111% | [5] 109% | [6] 70.7% | [7] 95.7% | [8] 104% | [9] 112%

COc1ccccc1NC(=O)c1cc2cc(Br)ccc2cc1O
active: [1] 4.53% | [2] 8.51% | [4] 6.34% | [5] 2.06% | [6] -24.5% | [7] 3.54%
inactive: [3] 22.6% | [8] 14.1% | [9] 50.8%

CC1(C)S(=O)(=O)OCCOS1(=O)=O
inactive: [1] 103% | [2] 102% | [3] 100% | [4] 98.4% | [5] 105% | [6] 99.6% | [7] 92% | [8] 102% | [9] 116%

CSC[C@H](NC(=O)COc1cccc2cnccc12)C(=O)NC(Cc1ccccc1)C(O)C(=O)N1CSC[C@H]1C(=O)NC(C)(C)C (stereo partly drawn)
inactive: [1] 106% | [2] 105% | [3] 95.7% | [4] 110% | [5] 125% | [6] 72.3% | [7] 110% | [8] 80.3% | [9] 106%

COc1cc2c3c(n(C)c(=O)c2cc1OC)-c1cc2c(cc1C3=O)OCO2
active: [6] 1.48%
inactive: [1] 71.9% | [2] 66.9% | [3] 89.9% | [4] 45.1% | [5] 29.3% | [7] 81.8% | [8] 77.1% | [9] 72.5%

CCCCCCCCCCC(C)Br (stereo not drawn)
inactive: [1] 102% | [2] 101% | [3] 94.5% | [4] 119% | [5] 113% | [6] 104% | [7] 97.1% | [8] 97% | [9] 110%

N#CCCN(CCCN1CCOCC1)CN1C(=O)c2ccccc2C1=O
inactive: [1] 102% | [2] 97.9% | [3] 90.8% | [4] 105% | [5] 111% | [6] 92% | [7] 105% | [8] 111% | [9] 109%

S=c1[nH]ccn1-c1ccccc1Cl
active: [6] -30.9%
inactive: [1] 112% | [2] 113% | [3] 133% | [4] 112% | [5] 117% | [7] 53.8% | [8] 109% | [9] 117%

CC1=NN(c2ccccc2)C(=O)/C1=C\N1CC(=O)NC1=S
inactive: [1] 98.1% | [2] 98.4% | [3] 108% | [4] 99.5% | [5] 98.6% | [6] 81.7% | [7] 100% | [8] 104% | [9] 106%

CC(=O)c1c[nH]c2ccccc12
inactive: [1] 106% | [2] 97.5% | [3] 101% | [4] 95.8% | [5] 113% | [6] 92.9% | [7] 103% | [8] 103% | [9] 119%

N#C/C(=C\c1cc(O)c(O)c(O)c1)C(N)=O
inactive: [1] 102% | [2] 108% | [3] 110% | [4] 97.2% | [5] 110% | [6] 76.5% | [7] 105% | [8] 94.6% | [9] 104%

Cc1ccc(/C(C#N)=C/c2ccc3c(c2)OCO3)cc1
inactive: [1] 71.2% | [2] 85.9% | [3] 78.8% | [4] 78.2% | [5] 71.3% | [6] 51.4% | [7] 57.5% | [8] 104% | [9] 65.8%

O=[N+]([O-])c1ccc(-c2ncc(-c3ccc(Br)cc3)o2)cc1
inactive: [1] 93.7% | [2] 107% | [3] 110% | [4] 114% | [5] 73.4% | [7] 30.5% | [8] 97.3% | [9] 134%
active: [6] -2.2%

Cc1cc(O)ccc1O
inactive: [1] 104% | [2] 96.1% | [3] 98.5% | [4] 89.8% | [5] 106% | [6] 82.9% | [7] 108% | [8] 75.3% | [9] 120%

FC(F)(F)c1ccc2c(c1)N(CCCN1CCN(C3CC3)CC1)c1ccccc1S2
inactive: [1] 27% | [2] 75.4% | [3] 112% | [4] 95.7% | [5] 24.4% | [6] 28.7% | [7] 67.3% | [8] 63.9% | [9] 79.9%

N#CC1(Nc2ccc3c4c(cccc24)CC3)CCCCC1
inactive: [1] 93.5% | [2] 81.8% | [3] 85.1% | [4] 92.9% | [5] 105% | [6] 63.3% | [7] 95% | [8] 106% | [9] 94.7%

O=C(CS)Nc1ccc2ccccc2c1
inactive: [1] 111% | [2] 121% | [3] 127% | [4] 120% | [5] 97.6% | [6] 118% | [7] 122% | [8] 105% | [9] 112%

c1ccc2c(N3CCCCC3)ncnc2c1
inactive: [1] 86.4% | [2] 87.2% | [3] 117% | [4] 100% | [5] 97.8% | [6] 47.6% | [7] 86.9% | [8] 98.7% | [9] 88.5%

From PubChem BioAssay (NCI)
